# Measurements published in PMC8384837, “Expanding the binding specificity for RNA recognition by a PUF domain”.
# What was measured:
# Assay in all cases: yeast three-hybrid, YBZ-1, SC-Leu-His + 0.5 mM 3-AT, 4 days
# Settings in all cases: tags: N-Gal4 AD-HA kept; label: inside an RPR1-promoter hybrid RNA with tandem MS2 sites; ssRNA
# [1] = biological target: PUM1 PUF domain R2-RVN (Homo sapiens, UniProt Q14671 828-1176, N899R;Y900V;Q903N)
# How it was run: (§1)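 The interaction score is the log change in variant frequency from input to selection. Scores were computed in log2 with a pseudocount of 1 for absent variants, using Illumina sequencing of PCR-amplified repeat regions. The input came from four days on SC-Leu and the selection from four days on SC-Leu-His + 0.5 mM 3-AT. The cells were strain YBZ-1 (LexA–MS2 coat fusion, HIS3 reporter) co-expressing Pumilio-1 PUF domain libraries and matching RNA elements from a centromeric plasmid.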
# [2] = biological target: PUM1 PUF domain R8-SFQ (Homo sapiens, UniProt Q14671 828-1176, N1122S;Y1123F)
# How it was run: as §1
# [3] = biological target: PUM1 PUF domain R5-KGT (Homo sapiens, UniProt Q14671 828-1176, C1007K;R1008G;Q1011T)
# How it was run: as §1
# [4] = biological target: PUM1 PUF domain R5-GYL (Homo sapiens, UniProt Q14671 828-1176, C1007G;R1008Y;Q1011L)
# How it was run: as §1
# [5] = biological target: PUM1 PUF domain R5-WHR (Homo sapiens, UniProt Q14671 828-1176, C1007W;R1008H;Q1011R)
# How it was run: as §1
# [6] = biological target: PUM1 PUF domain R5-RLD (Homo sapiens, UniProt Q14671 828-1176, C1007R;R1008L;Q1011D)
# How it was run: as §1
# [7] = biological target: PUM1 PUF domain R5-QKA (Homo sapiens, UniProt Q14671 828-1176, C1007Q;R1008K;Q1011A)
# How it was run: as §1
# [8] = biological target: PUM1 PUF domain R5-KRF (Homo sapiens, UniProt Q14671 828-1176, C1007K;Q1011F)
# How it was run: as §1
# [9] = biological target: PUM1 PUF domain R5-RYG (Homo sapiens, UniProt Q14671 828-1176, C1007R;R1008Y;Q1011G)
# How it was run: as §1
# [10] = biological target: PUM1 PUF domain R4-FGC (Homo sapiens, UniProt Q14671 828-1176, N971F;H972G;Q975C)
# How it was run: as §1
# [11] = biological target: PUM1 PUF domain R3-FFL (Homo sapiens, UniProt Q14671 828-1176, C935F;R936F;Q939L)
# How it was run: as §1
# [12] = biological target: PUM1 PUF domain R4-LGC (Homo sapiens, UniProt Q14671 828-1176, N971L;H972G;Q975C)
# How it was run: as §1
# [13] = biological target: PUM1 PUF domain R4-CCG (Homo sapiens, UniProt Q14671 828-1176, N971C;H972C;Q975G)
# How it was run: as §1
# [14] = biological target: T1, PUM1 PUF domain R6-IWS (Homo sapiens, UniProt Q14671 828-1176, N1043I;Y1044W;Q1047S)
# T1 sequence: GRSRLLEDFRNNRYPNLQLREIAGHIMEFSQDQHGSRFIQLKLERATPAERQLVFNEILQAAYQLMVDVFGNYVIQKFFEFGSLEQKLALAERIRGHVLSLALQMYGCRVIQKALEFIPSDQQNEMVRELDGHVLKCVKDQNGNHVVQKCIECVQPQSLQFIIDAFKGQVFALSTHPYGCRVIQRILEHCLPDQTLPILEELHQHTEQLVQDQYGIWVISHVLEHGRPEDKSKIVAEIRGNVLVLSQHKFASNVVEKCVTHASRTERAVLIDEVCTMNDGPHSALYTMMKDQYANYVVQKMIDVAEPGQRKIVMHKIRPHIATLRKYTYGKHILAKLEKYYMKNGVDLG
# How it was run: as §1
# [15] = biological target: PUM1 PUF domain R1-FAR (Homo sapiens, UniProt Q14671 828-1176, S863F;R864A;Q867R)
# How it was run: as §1
# [16] = biological target: PUM1 PUF domain R1-GMR (Homo sapiens, UniProt Q14671 828-1176, S863G;R864M;Q867R)
# How it was run: as §1
# [17] = biological target: PUM1 PUF domain R2-EHL (Homo sapiens, UniProt Q14671 828-1176, N899E;Y900H;Q903L)
# How it was run: as §1
# [18] = biological target: PUM1 PUF domain R7-RAS (Homo sapiens, UniProt Q14671 828-1176, S1079R;N1080A;E1083S)
# How it was run: as §1
# [19] = biological target: PUM1 PUF domain R3-RAC (Homo sapiens, UniProt Q14671 828-1176, C935R;R936A;Q939C)
# How it was run: as §1
# [20] = biological target: PUM1 PUF domain R3-RCR (Homo sapiens, UniProt Q14671 828-1176, C935R;R936C;Q939R)
# How it was run: as §1
sequence,measurement,setting,value
GGCUAGAACUAGUGGAUCCCCCGGCGCCCGGCGGCUCGAGCCCGGGUAAGUGUAAAGAGUCUGCAUGCCGCCGGGCGCCAUGCCUGCAGGUCGACUCUAGAAAACAUG,binding signal,[1],3.32 log2 enrichment (interaction score)
GGCUAGAACUAGUGGAUCCCCCGGCGCCCGGCGGCUCGAGCCCGGGUAAGCGUAAAUAGUCUGCAUGCCGCCGGGCGCCAUGCCUGCAGGUCGACUCUAGAAAACAUG,binding signal,[2],2.84 log2 enrichment (interaction score)
GGCUAGAACUAGUGGAUCCCCCGGCGCCCGGCGGCUCGAGCCCGGGUAAGUGUUAAUAGUCUGCAUGCCGCCGGGCGCCAUGCCUGCAGGUCGACUCUAGAAAACAUG,binding signal,[3],2.93 log2 enrichment (interaction score)
same,binding signal,[4],7.41 log2 enrichment (interaction score)
same,binding signal,[5],4.76 log2 enrichment (interaction score)
same,binding signal,[6],0.72 log2 enrichment (interaction score)
GGCUAGAACUAGUGGAUCCCCCGGCGCCCGGCGGCUCGAGCCCGGGUAAGUGUCAAUAGUCUGCAUGCCGCCGGGCGCCAUGCCUGCAGGUCGACUCUAGAAAACAUG,binding signal,[7],2.79 log2 enrichment (interaction score)
same,binding signal,[8],2.59 log2 enrichment (interaction score)
same,binding signal,[9],5.09 log2 enrichment (interaction score)
same,binding signal,[3],2.31 log2 enrichment (interaction score)
same,binding signal,[4],0.48 log2 enrichment (interaction score)
same,binding signal,[5],3.55 log2 enrichment (interaction score)
same,binding signal,[6],2.78 log2 enrichment (interaction score)
GGCUAGAACUAGUGGAUCCCCCGGCGCCCGGCGGCUCGAGCCCGGGUAAGUGUAAAUAGUCUGCAUGCCGCCGGGCGCCAUGCCUGCAGGUCGACUCUAGAAAACAUG,binding signal,[9],2.94 log2 enrichment (interaction score)
same,binding signal,[10],1 log2 enrichment (interaction score)
same,binding signal,[11],3.27 log2 enrichment (interaction score)
same,binding signal,[12],4 log2 enrichment (interaction score)
same,binding signal,[13],2.6 log2 enrichment (interaction score)
same,binding signal,[14],2.75 log2 enrichment (interaction score)
GGCUAGAACUAGUGGAUCCCCCGGCGCCCGGCGGCUCGAGCCCGGGUAAGUGUAAAUUGUCUGCAUGCCGCCGGGCGCCAUGCCUGCAGGUCGACUCUAGAAAACAUG,binding signal,[15],4.18 log2 enrichment (interaction score)
same,binding signal,[16],1.96 log2 enrichment (interaction score)
GGCUAGAACUAGUGGAUCCCCCGGCGCCCGGCGGCUCGAGCCCGGGUAAGUGUACAUAGUCUGCAUGCCGCCGGGCGCCAUGCCUGCAGGUCGACUCUAGAAAACAUG,binding signal,[10],0.93 log2 enrichment (interaction score)
same,binding signal,[13],0.76 log2 enrichment (interaction score)
GGCUAGAACUAGUGGAUCCCCCGGCGCCCGGCGGCUCGAGCCCGGGUAAGUGUAAAAAGUCUGCAUGCCGCCGGGCGCCAUGCCUGCAGGUCGACUCUAGAAAACAUG,binding signal,[17],3.07 log2 enrichment (interaction score)
GGCUAGAACUAGUGGAUCCCCCGGCGCCCGGCGGCUCGAGCCCGGGUAAGUGUAAAUCGUCUGCAUGCCGCCGGGCGCCAUGCCUGCAGGUCGACUCUAGAAAACAUG,binding signal,[15],0.5 log2 enrichment (interaction score)
same,binding signal,[16],3.57 log2 enrichment (interaction score)
GGCUAGAACUAGUGGAUCCCCCGGCGCCCGGCGGCUCGAGCCCGGGUAAGUUUAAAUAGUCUGCAUGCCGCCGGGCGCCAUGCCUGCAGGUCGACUCUAGAAAACAUG,binding signal,[18],2.46 log2 enrichment (interaction score)
GGCUAGAACUAGUGGAUCCCCCGGCGCCCGGCGGCUCGAGCCCGGGUAAGUGUAAUUAGUCUGCAUGCCGCCGGGCGCCAUGCCUGCAGGUCGACUCUAGAAAACAUG,binding signal,[19],4.24 log2 enrichment (interaction score)
same,binding signal,[20],2.77 log2 enrichment (interaction score)
GGCUAGAACUAGUGGAUCCCCCGGCGCCCGGCGGCUCGAGCCCGGGUAAGUGUAUAUAGUCUGCAUGCCGCCGGGCGCCAUGCCUGCAGGUCGACUCUAGAAAACAUG,binding signal,[10],3.05 log2 enrichment (interaction score)
same,binding signal,[13],1.84 log2 enrichment (interaction score)
